Structures are written as SMILES. A number with no mark means an inactive call. How the calls were made is not given here.

Pantothenate synthetase (Mycobacterium tuberculosis (strain ATCC 25618 / H37Rv)), sequence (P9WIL5 whole entry, looked up): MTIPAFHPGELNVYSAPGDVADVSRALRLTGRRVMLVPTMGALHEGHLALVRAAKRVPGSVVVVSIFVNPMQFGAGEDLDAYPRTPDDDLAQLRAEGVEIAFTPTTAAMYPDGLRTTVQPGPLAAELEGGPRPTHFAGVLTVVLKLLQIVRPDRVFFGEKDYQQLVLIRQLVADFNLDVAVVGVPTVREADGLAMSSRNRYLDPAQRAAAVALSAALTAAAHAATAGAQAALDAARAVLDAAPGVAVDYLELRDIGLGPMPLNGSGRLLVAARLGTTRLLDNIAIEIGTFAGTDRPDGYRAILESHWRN

This assay concerns the target Pantothenate synthetase (Mycobacterium tuberculosis (strain ATCC 25618 / H37Rv)) (UniProt P9WIL5). Description: Coupled enzyme confirmation of inhibitors against recombinant Mtb PanC (AID 375).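 Further: 0% = full reaction with vehicle and 100% = no enzyme background.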 The settings on record: coupled enzyme assay; at 10 µM, stronger effect = higher value.
For the compound `COc1ccc(CCNc2oc(Cc3cccc4ccccc34)nc2C#N)cc1OC`, the inhibition was 5%.

`Fc1ccccc1-c1nc(NCCCN2CCOCC2)c2ccccc2n1`: the inhibition is 0%.

Turning to `O=S(=O)(NCC1CCCO1)c1cc(Cl)ccc1Br` (stereo not given), the inhibition was 0%.

On to `Cc1nc(SCc2ccc(Br)cc2)[nH]c(=O)c1C`, for which the inhibition was 0%.

As for `Cn1c(=O)c2c(ncn2CC(O)CO)n(C)c1=O` (stereo not given), the inhibition was 0%.

`Cc1ccc(OC(=O)CCC(=O)OCCCC(F)(F)C(F)(F)F)cc1`: the inhibition is 3%.

With `CC(=O)c1c(C)[nH]c(C(=O)N2CCN(C(=O)c3ccco3)CC2)c1C`, the inhibition is 0%.

On to `CNC(=O)CN(C#N)c1nc(N(C)C)nc(N(C)C)n1`, for which the inhibition is 0%.

Consider `Cc1cc(C)nc(SCc2ccc3nonc3c2)n1`, for which the inhibition is 1%.

On to `Cc1[nH]nc2c1C(=O)CC(C)(C)C2`, for which the inhibition was 0%.

On to `COc1cc2c(N3CCOCC3)cc(O)c(CC(=O)Nc3ccccc3)c2cc1OC`, for which the inhibition was 7%.

With `O=C(CCNS(=O)(=O)c1cccc2nsnc12)NCc1cccs1`, the inhibition was 1%.

For the compound `Cn1c(=O)c2c(nc(NCc3ccccc3)n2CCCc2ccccc2)n(C)c1=O`, the inhibition is 0%.

Take `CCNc1oc(COc2ccccc2F)nc1C#N`: the inhibition is 9%.

As to `COc1ccccc1OCCn1c(=O)sc2ccccc21`, the inhibition is 0%.

On to `CC(=O)c1cnc2cc(-c3ccccc3)nn2c1C`, for which the inhibition was 0%.

Regarding `Cc1ccc(C(C(=O)NC2CCCCC2)N2CCOCC2)cc1` (stereo not given), the inhibition was 0%.

Take `COc1ccccc1NC(=O)CSc1nnc(-c2ccncc2)n1CC1CCCO1` (stereo not given): the inhibition was 0%.

With `Cc1cc2ncn(C(=O)N3CCOCC3)c2cc1C`, the inhibition is 0%.

As for `COc1cc(C(=O)OC(C)CN2CCCC2)cc(OC)c1OC` (stereo not given), the inhibition is 4%.

Regarding `O=C(CC1Oc2ccc(Cl)cc2NC1=O)NC1CCCCCC1` (stereo not given), the inhibition was 6%.

Consider `COC(=O)c1cn(-c2ccccc2)nc1C(=O)OC`, for which the inhibition is 2%.

`CCCCCCNC(=O)c1c(N)n(/N=C/c2ccco2)c2nc3ccccc3nc12`: the inhibition was 5%.

Consider `CC(C)c1ncc(C(O)c2cccc3ccccc23)n1C` (stereo not given), for which the inhibition is 0%.

As to `COc1ccc(C2=NOC(C(=O)Nc3cc(Br)ccc3O)C2)cc1OC` (stereo not given), the inhibition was 3%.

For the compound `O=C(Cn1ncc2c(=O)oc3ccccc3c21)Nc1nc2ccccc2s1`, the inhibition is 0%.

As for `COc1ccc(C2=NOC(C(=O)NC3CCCCC3)C2)cc1OC` (stereo not given), the inhibition was 2%.

For the compound `Cc1ccc(-n2ncc3c(=O)n(CC(=O)NC4CCCCC4)cnc32)cc1C`, the inhibition is 12%.

With `O=C(O)CC1=C(O)C(=O)N(c2ccccc2)C1c1ccccc1` (stereo not given), the inhibition was 0%.

`CCCN1CCC(NC(=O)Nc2ccc(OC)c(OC)c2)CC1`: the inhibition was 0%.

`c1cncc(-c2nnc3sc(-c4ccco4)nn23)c1`: the inhibition was 0%.

`CC1CN(c2nc3ccccc3nc2C(C#N)C(=O)OC2CCCCC2)CC(C)O1` (stereo not given): the inhibition is 2%.

In the case of `O=C(CN(CC1CCCO1)S(=O)(=O)c1ccc(S(=O)(=O)NC2CC2)cc1)Nc1ccccc1` (stereo not given), the inhibition was 0%.

`O=C(CC1CCS(=O)(=O)C1)Nc1ccc[nH]c1=O` (stereo not given): the inhibition is 2%.

As for `COc1ccc(CN2C(=O)C(O)(CC(=O)c3c(C)n[nH]c3C)c3ccccc32)cc1OC` (stereo not given), the inhibition is 0%.

`CCCCCCC(c1c(C)n(C)n(-c2ccccc2)c1=O)c1c(C)n(C)n(-c2ccccc2)c1=O`: the inhibition was 0%.

As to `COc1cc2c(cc1NCc1ccccn1)oc1ccccc12`, the inhibition was 0%.

As to `CCC(C)(C)n1nnnc1C(c1ccc(OC)c(OC)c1)N1CCN(c2ccc(F)cc2)CC1` (stereo not given), the inhibition is 0%.

Regarding `Cc1ccc(Cn2c(NCCc3ccccc3)nc3c2c(=O)n(C)c(=O)n3C)cc1`, the inhibition is 4%.

`O=C(NCc1ccccn1)c1cccs1`: the inhibition was 0%.

These data come from PubChem BioAssay.
